Screening results as filed in PubChem.
An excerpt weighted towards active compounds, which were near 2.8% of everything screened.
DAGLB inhibitor = diacylglycerol lipase beta (human) inhibition. Q8NCG7. HEK293T DAGLB membrane lysate, EnzChek fluorogenic substrate. inhibition, % at 5.17 µM. 340,000 tested, 0.059% active. AID 504411; in the data active = inhibition above about 34%;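 note: 0% = enzyme with vehicle and 100% = wells lacking enzyme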
Target sequence (Q8NCG7 whole entry, looked up): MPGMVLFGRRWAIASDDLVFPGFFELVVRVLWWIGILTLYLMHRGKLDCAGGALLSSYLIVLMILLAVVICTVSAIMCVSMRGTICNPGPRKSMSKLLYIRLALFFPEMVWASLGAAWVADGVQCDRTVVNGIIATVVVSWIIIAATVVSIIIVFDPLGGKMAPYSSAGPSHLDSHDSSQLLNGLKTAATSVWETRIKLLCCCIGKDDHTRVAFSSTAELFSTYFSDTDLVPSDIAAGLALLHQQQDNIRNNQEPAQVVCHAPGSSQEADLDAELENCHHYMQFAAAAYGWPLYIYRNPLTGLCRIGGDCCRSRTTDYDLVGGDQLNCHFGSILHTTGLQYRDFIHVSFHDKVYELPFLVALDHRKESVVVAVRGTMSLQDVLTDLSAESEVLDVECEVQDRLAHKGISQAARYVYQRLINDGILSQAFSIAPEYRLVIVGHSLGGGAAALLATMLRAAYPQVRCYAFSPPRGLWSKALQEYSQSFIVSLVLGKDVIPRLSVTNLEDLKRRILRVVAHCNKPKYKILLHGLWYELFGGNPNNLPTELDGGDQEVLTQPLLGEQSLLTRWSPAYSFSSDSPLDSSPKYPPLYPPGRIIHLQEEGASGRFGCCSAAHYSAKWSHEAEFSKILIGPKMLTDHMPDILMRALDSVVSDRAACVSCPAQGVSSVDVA
pPAFAH FP inh = inhibitors of human plasma PAF acetylhydrolase (pPAFAH); inhibition, % at 3.39 µM; Q13093; 330,000 tested, 1.5% active; recombinant pPAFAH, FP-rhodamine probe fluorescence polarization;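 active = inhibition above the mean inhibition across the screen plus 3 SD, cut at about 25% in these data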;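 note: inhibitors block binding of the rhodamine activity-based probe so polarization drops; 0% = enzyme with DMSO and 100% = wells lacking pPAFAH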
HTRA1 inhibitor = inhibitors of human serine peptidase HTRA1; recombinant HTRA1, FP-rhodamine activity-based probe, fluorescence polarization; inhibition, % at 5.96 µM; Q92743; 340,000 tested, 0.5% active; in the data active = inhibition above about 36%;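 note: 0% = enzyme with DMSO and 100% = wells lacking enzyme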
PAFAH1B2 inh = blocks human PAF acetylhydrolase 1b catalytic subunit 2. recombinant PAFAH1B2, FP-rhodamine activity probe, fluorescence polarization. inhibition, % at 3.39 µM. 340,000 tested, 1.2% active;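 active = inhibition above the mean of all tested compounds plus 3 SD, cut at about 24% in these data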;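 note: 0% = enzyme with DMSO and 100% = wells lacking PAFAH1B2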
PAFAH2 inh = inhibitors of human PAFAH2 | Q99487 | 340,000 tested, 0.99% active | inhibition, % at 3.39 µM | recombinant PAFAH2, FP-rhodamine activity probe, fluorescence polarization;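 active = inhibition above the mean over all tested compounds plus 3 SD, cut at about 30% in these data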;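 note: inhibitors block probe labeling of enzyme so polarization drops; 0% = enzyme with DMSO and 100% = wells lacking PAFAH2 protein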
PAFAH1B3 FP inh = inhibitors of human PAFAH1B3 | Q15102 | recombinant PAFAH1B3, FP-rhodamine probe, fluorescence polarization | inhibition, % at 3.39 µM | 340,000 tested, 0.28% active | AID 492972;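 active = inhibition above the screen-wide average of all tested compounds plus 3 SD, cut at about 25% in these data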;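 note: 0% = enzyme with DMSO only and 100% = wells lacking PAFAH1B3 protein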
Starred values were filed as active, the others as inactive; · = no result given.

SMILES | DAGLB inhibitor | pPAFAH FP inh | HTRA1 inhibitor | PAFAH1B2 inh | PAFAH2 inh | PAFAH1B3 FP inh
O=C(COC(=O)c1ccc(O)cc1)Nc1cc(S(=O)(=O)N2CCCCCC2)ccc1Cl | -5 | · | -17 | · | · | ·
Cc1ccc(CCNS(=O)(=O)c2ccc3c(c2)N(C)CCO3)cc1 | -7 | 10 | -6 | 30* | 1 | 3
COCCNC(=O)CN1C(=O)NC2(CCOc3ccccc32)C1=O (stereo not drawn) | 1 | -5 | 2 | 1 | -7 | 2
COc1cccc(C(=O)Oc2ccc(/C=N/Nc3ccc(C(=O)O)cc3)cc2OC)c1 | 3 | 28* | 5 | 10 | 1 | 11
CCOc1ccc(NC(=O)CN(c2ccc(OC)c(OC)c2)S(=O)(=O)c2ccc(C)cc2)cc1 | -5 | 4 | -4 | -2 | 5 | 1
OC(CNCc1ccccc1)Cn1ccc2ccccc21 (stereo not drawn) | -2 | 3 | 0 | 5 | 8 | -1
CC1=NN(c2ccccc2)C(=O)/C1=C/c1c(C)[nH]n(-c2ccc(C)cc2)c1=O | · | 2 | · | · | · | ·
C[C@@H]1CN([C@@H](C)CO)C(=O)CCCn2nncc2CO[C@H]1CN(C)S(=O)(=O)c1cccc(F)c1 | 0 | · | 1 | · | · | ·
COC(=O)c1sc(-c2ccc(C(C)(C)C)cc2)cc1NC(=O)CCC(=O)O | · | 26* | · | · | · | ·
CCOc1ccc(NS(=O)(=O)c2ccc(C(=O)N3CCC3)cc2)cc1 | -1 | 46* | 5 | 1 | -5 | 5
CN(C)S(=O)(=O)N1CCN(Cc2ccccc2)CC1 | 0 | 1 | 2 | -2 | 11 | 2
Cc1nc2c(C(=O)NCc3ccccc3Cl)c[nH]n2c(=O)c1Cl | 12 | 32* | -26 | -3 | 29 | 1
Cc1ccccc1C1CC(=O)Oc2cc(O)ccc21 (stereo not drawn) | -4 | 32* | 53* | 34* | 40* | 41*
C=C(C)CN(CC)c1nc(N)c2c(N)nc3c(c2c1C#N)CC(=O)N3C12CC3CC(CC(C3)C1)C2 | 6 | 16 | 25 | 5 | 13 | 11
S=c1[nH]nc(-c2cc(-c3ccccc3)n[nH]2)n1/N=C/C=C/c1ccco1 | · | 26* | · | · | · | ·
O=c1[nH]nc(SCc2cc(Cl)ccc2Cl)c(=O)[nH]1 | 1 | 0 | -2 | 29* | 1 | 4
N#C/C(=C\c1ccc(N2CCOCC2)o1)C(=O)NC1CCCCC1 | -11 | -2 | -7 | 24* | 2 | 3
O=C(COc1cc(F)ccc1[N+](=O)[O-])Nc1cc(S(=O)(=O)N2CCCC2)ccc1Cl | -2 | · | -7 | 2 | 6 | 5
CC(C)(C)c1ccc(-n2ncc3c2CCCC3NC(=O)CCn2cncn2)cc1 (stereo not drawn) | 2 | 33* | 5 | 1 | 3 | 6
COc1ccc(-c2csc(Nc3ncccc3C)n2)cc1OC | 0 | 10 | 5 | 5 | 2 | 4
O=C(CN(C(=O)CNC(=O)c1cccs1)c1ccccc1)NC1CCCCC1 | 0 | 3 | -1 | -3 | 5 | -3
O=C(Nc1cccc([N+](=O)[O-])c1)c1cc2ccccc2cc1O | 4 | 34* | -5 | 3 | -4 | 1
Cc1c(Cl)cnc(NC(=O)COC(=O)C2CC3CCCC(C2)C3=O)c1Cl (stereo not drawn) | 1 | 6 | 6 | 0 | 22 | 0
Nc1cc(S(=O)(=O)Nc2ccc(Cl)cc2)ccc1N1CCOCC1 | -2 | 25* | 6 | 1 | 4 | -3
COc1cc(/C=C/C(=O)O)ccc1OS(=O)(=O)c1c(C)c(C)cc(C)c1C | 2 | 7 | -29 | 26* | 8 | -4
SMILES | DAGLB inhibitor | pPAFAH FP inh | HTRA1 inhibitor | PAFAH1B2 inh | PAFAH2 inh | PAFAH1B3 FP inh
CCOc1cccc(C(=O)Nc2ccccc2C(=O)N2CCN(C)CC2)c1 | 0 | -8 | 6 | -2 | -2 | 9
Cc1oc2c(CN3CCCCC3C)c(O)ccc2c(=O)c1-c1ccccc1 (stereo not drawn) | -4 | 4 | 0 | 0 | 2 | 1
O=S(=O)(Nc1cccc(-c2cn3ccsc3n2)c1)c1ccc(F)cc1 | -2 | 32* | -12 | 7 | 5 | 14
COc1cc(C)c(NC(=O)C2CCN(S(=O)(=O)c3cccs3)CC2)cc1OC | -1 | 0 | 2 | -1 | 1 | 3
CC(=O)Nc1ccc(NC(=O)COC(=O)/C=C/c2ccc3c(c2)OCO3)cc1 | 0 | 0 | 5 | 1 | -7 | 2
O=C1N(c2ccccc2)C(c2ccccc2)C12CCCCC2 (stereo not drawn) | -10 | 0 | -5 | 32* | 0 | 10
COc1ccc(C(C)NC(=O)C2CCCC2)cc1OC (stereo not drawn) | 0 | 8 | 0 | 1 | -1 | 0
O=C(COC(=O)CCNS(=O)(=O)c1ccccc1)Nc1ccc(OC(F)F)cc1 | -1 | 22 | 5 | 3 | 3 | 8
O=C(CSc1ccccn1)C12CC3CC(CC(C3)C1)C2 | -12 | 3 | -5 | 26* | 8 | 1
CCC(CC)C(=O)N1CC(=O)Nc2ccc(F)cc2C1c1ccccc1 (stereo not drawn) | 0 | 0 | 0 | 5 | -3 | 9
COCCCNC(=O)C(=O)NC1CCCCC1C (stereo not drawn) | -1 | 26* | 0 | 4 | 6 | 13
CC(=O)N1CCN(c2ccc(NC(=O)c3cccc(C)c3)cc2)CC1 | -4 | 7 | 5 | -3 | -4 | 1
O=c1cc(-c2ccc(Cl)c(Cl)c2)[nH][nH]1 | 11 | 26* | -3 | 6 | -4 | -1
CC(=O)Oc1cc(O)c2c(=O)c(OC(C)=O)c(-c3ccc(OC(C)=O)c(OC(C)=O)c3)oc2c1 | 4 | 31* | 50* | 22 | 38* | 47*
O=C(NCc1ccccc1)C(c1ccc(F)cc1)N(C(=O)c1csnn1)C1CC1 (stereo not drawn) | -1 | 1 | -4 | 0 | 12 | 2
O=C(O)COc1ccccc1-c1nc(-c2ccccc2)c(-c2ccccc2)[nH]1 | 9 | 15 | -16 | 36* | 18 | 6
O=C(COC(=O)C1(c2ccc(F)cc2)CCCC1)N1CCc2ccccc21 | -13 | -6 | 1 | 28* | -1 | 6
Cc1ccc(S(=O)(=O)N2CCCC2C(=O)NCc2ccc3c(c2)OCO3)cc1 (stereo not drawn) | -2 | -2 | 8 | -2 | -2 | 0
Cc1ccc(-c2cc(-c3ccco3)c3c(N)c(C(=O)NN)oc3n2)cc1 | -5 | 32* | 25 | 5 | 22 | 13
COc1ccc(OCc2cccc(C(=O)NN)c2)cc1 | -2 | 7 | -28 | 5 | -7 | 3
COc1ccc(-c2coc3c(C)c4oc(=O)c(CCC(=O)O)c(C)c4cc23)cc1 | 4 | 25* | -50 | 4 | 7 | 5
COc1ccc(NS(=O)(=O)c2cccc(NC(=O)COc3ccccc3[N+](=O)[O-])c2)cc1 | -1 | 15 | 1 | 1 | -2 | 4
